Where “and” joins values, the source holds several entries; their conditions need not be identical. Equal entries are not always repeated. Results filed as inconclusive are left out. Where a call stands in place of a potency, no number is given. Calls of active or inactive are those of the source. Calls come from the whole dose curve.
Assay: qHTS assay for small molecules that induce genotoxicity in human embryonic kidney cells expressing luciferase-tagged ATAD5 - cell viability (AID 651634); note: nearly all actives have a fitted effect of over 25% in size
Conditions: HEK293T ATAD5-luc cells viability, CellTiter-Fluor, 15.5 h; series mostly up to 83.3 µM; activity, negative = cytotoxicity: at the top concentration
Excerpt: National Center for Advancing Translational Sciences [NCATS]
NIH Chemical Genomics Center [NCGC]
U.S. Environmental Protection Agency [EPA]
National Institutes of Environmental Health Sciences [NIEHS]
National Toxicology Program [NTP]
U.S. Food and Drug Administration [FDA]
Enhanced Level of Genome Instability Gene 1 (ELG1; human ATAD5) protein levels increase in response to various types of DNA damage. Using a luciferase reporter-gene tagged with ElG1, a cell-based assay [developed by Kyungjae Myung, NHGRI, NIH] was used to measure the induction of ATAD5 in human embryonic kidney cells (HEK293T). So, increase in luciferase activity can be used to identify the compounds that cause genetic stress. In addition to genotoxicity, these cells were also used to test for cytotoxicity by measuring the protease activity within live cells.
Tox21 Assay Protocol Summary:
For cytotoxicity screening, 2,000 cells in 5 uL/well were dispensed into white, solid-bottom 1536-well plates using a Multidrop Combi (Thermo Scientific) dispenser. Following transfer of 23 nL compound or DMSO vehicle by a pin tool, the plates were incubated 15.5 hr at 37C and 5% CO2. 1 ul CellTiter-Fluor reagent (Promega, Madison, WI) was then added to each plate and following 30 min incubation at 37C, fluorescence intensity was quantified on a ViewLux CCD-based plate reader.
Potency is the fitted concentration of half-maximal effect.

Structure (SMILES)	Potency	activity, negative = cytotoxicity
CC/C=C\C/C=C\C/C=C\CCCCCCCC(=O)O	inactive	
c1ccc2ncccc2c1	inactive	
C=CN1CCCC1=O	inactive	
CC(=O)[C@@]1(O)CC[C@H]2[C@@H]3C[C@H](C)C4=CC(=O)C=C[C@]4(C)[C@@]3(F)[C@@H](O)C[C@@]21C	inactive	
CCC(=O)O[C@H]1[C@H](O[C@@H]2[C@@H](C)[C@H](O[C@H]3C[C@@](C)(OC)[C@@H](O)[C@H](C)O3)[C@@H](C)C(=O)O[C@H](CC)[C@@](C)(O)[C@H](O)[C@@H](C)C(=O)[C@H](C)C[C@@]2(C)O)O[C@H](C)C[C@@H]1N(C)C		-21% (inactive)
CC(=O)Oc1ccc(C(c2ccc(OC(C)=O)cc2)c2ccccn2)cc1	inactive	
O=C(O)CCCC(=O)O	inactive	
CCCCCCCCCCCCCO	inactive	
CC(C)(C)c1cccc(C(C)(C)C)c1O	inactive	
Cc1ccc2c(c1)C(=O)OC2=O	inactive	
Cc1ccc(S(=O)(=O)NCl)cc1	inactive	
COc1ccc2nc(N)sc2c1	inactive	
C1CN(SSN2CCOCC2)CCO1	inactive	
CC(=O)Nc1ccc2c(c1)Cc1cc(NC(C)=O)ccc1-2	inactive	
C=CCNCC=C	inactive	
C=CC(C)(O)CCC=C(C)C (stereo not given)	inactive	
Nc1ccc(N)c(Cl)c1	inactive	
Oc1c(Cl)ccc(Cl)c1Cl	inactive	
COC(=O)CC(=O)OC	inactive	
CC(C)(Oc1ccc(Cl)cc1)C(=O)O	inactive	

Structure (SMILES)	Potency	activity, negative = cytotoxicity
Brc1nc2ccccc2s1	inactive	
IC(I)I	inactive	
CN(Cc1cnc2nc(N)nc(N)c2n1)c1ccc(C(=O)N[C@@H](CCC(=O)O)C(=O)O)cc1	inactive	
CN(C)C	inactive	
C[N+](C)(C)CCO	inactive	
Cc1ccc(C)c(O)c1	inactive	
Nc1ccc(O)c(N)c1	54.1 µM (active) and 61.1 µM (active)	
OC[C@H]1O[C@@H]2O[C@H]3[C@H](O)[C@@H](O)[C@@H](O[C@H]4[C@H](O)[C@@H](O)[C@@H](O[C@H]5[C@H](O)[C@@H](O)[C@@H](O[C@H]6[C@H](O)[C@@H](O)[C@@H](O[C@H]7[C@H](O)[C@@H](O)[C@@H](O[C@H]1[C@H](O)[C@H]2O)O[C@@H]7CO)O[C@@H]6CO)O[C@@H]5CO)O[C@@H]4CO)O[C@@H]3CO	inactive	
CNC[C@H](O)c1ccc(O)c(O)c1	inactive	
c1ccc2c(c1)[nH]c1ccccc12	inactive	
O=C1CCc2ccccc2O1	inactive	
CC(C)=CCO	inactive	
Cc1ccc(S(=O)(=O)O)cc1C	inactive	
CCCCCCCC/C=C\CCCCCCCC(=O)O	inactive	
Oc1ccc(C(c2ccc(O)cc2)C(Cl)(Cl)Cl)cc1	inactive	
CN(C)/N=N/c1nc[nH]c1C(N)=O	inactive	
COCCOCCOCCO	inactive	
CCCCCCCCCCC(CO)CCCCCCCC (stereo not given)	inactive	
O=C(O)c1ccc(O)cc1	inactive	
COc1ccc(C(=O)c2ccccc2O)c(O)c1	inactive	

From PubChem BioAssay (Tox21)
